# MITF inh = human MITF inhibition, primary screen. AlphaScreen MITF homodimerization, bead proximity signal. inhibition, % at 2.6 µM. 0.91% of 650,000 active. AID 1259374; in the data active = inhibition above about 50%;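 also: 0% = vehicle wells with protein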
# TEAD-YAP block = TEAD-YAP interaction inhibition | HEK-TIYL cells, TEAD-Gal4/YAP UAS-luciferase luminescence | inhibition, % at 9.12 µM | 1.4% of 640,000 active | AID 1259422; in the data active = inhibition above about 32%;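 also: 0% = median of test compound wells and 100% = reference inhibitor wells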
# GPR151 activ = activates the human receptor GPR151 | PathHunter beta-arrestin GPR151 cells, luminescence | activation, % at 11.2 µM | 1% of 650,000 active | AID 1508602; in the data active = activation above about 4.9%;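 also: 0% = median of compound wells and 100% = cells with positive control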
# Target sequence (Q8TDV0 whole entry, looked up): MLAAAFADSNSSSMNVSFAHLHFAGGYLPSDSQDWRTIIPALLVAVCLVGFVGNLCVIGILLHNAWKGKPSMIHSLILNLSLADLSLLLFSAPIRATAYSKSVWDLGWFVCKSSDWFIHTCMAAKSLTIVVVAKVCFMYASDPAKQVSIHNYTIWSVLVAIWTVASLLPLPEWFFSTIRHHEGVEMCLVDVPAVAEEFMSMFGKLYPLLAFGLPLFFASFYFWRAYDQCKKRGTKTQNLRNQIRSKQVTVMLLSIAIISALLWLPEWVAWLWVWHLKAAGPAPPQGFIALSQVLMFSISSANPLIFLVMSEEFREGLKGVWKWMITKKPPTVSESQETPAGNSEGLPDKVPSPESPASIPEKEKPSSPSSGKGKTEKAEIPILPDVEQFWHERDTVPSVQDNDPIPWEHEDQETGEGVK
# FBW7 activator = activators of human E3 ligase FBW7 | Q969H0 | AlphaScreen FBW7–phospho-cyclin E peptide binding, activator screen | normalized activity (activation), % at 26.1 µM | 0.13% of 650,000 active; in the data active = normalized activity above about 1.9%;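 also: purified mutant Fbw7 with reduced substrate affinity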
# * marks the source's active call; other numbers are inactive results. Sampled rows, rich in hits. Any-hit rate of the full collection: about 3.5%.
SMILES,MITF inh,TEAD-YAP block,GPR151 activ,FBW7 activator
Cn1nc(CN)c2ccccc2c1=O,0.0,10.7,-2.9,0.0
CCn1nc(C)cc1C(=O)N(CC1CCCO1)c1nc2cc(C)cc(C)c2s1 (stereo not drawn),14.3,41.1*,-1.7,0.2
Cc1cccc2nc(NC(=O)c3ccc(Oc4ccccc4)cc3)sc12,-13.9,52.1*,1.0,0.0
CC(=O)c1ccc(NC(=O)c2cnn3ccccc23)cc1,3.2,91.5*,-5.4,-0.1
COc1cc(Nc2nc(SCC(=O)c3ccc(Br)cc3)nc3ccccc23)cc(OC)c1,-4.7,0.0,-0.5,0.0
O=C(O)CC(NCc1ccccc1)C(=O)Nc1ccc(Cl)cc1 (stereo not drawn),11.1,13.2,1.0,0.3
CCOc1ccccc1C1CC(=O)NC(SCC(=O)OC)=C1C#N (stereo not drawn),7.1,59.4*,0.1,-0.1
CC1CCC(NC(=O)CCC2=NS(=O)(=O)c3cc(Br)cnc3N2)CC1 (stereo not drawn),-1.0,-3.0,0.0,-0.1
O=[N+]([O-])c1ccc(NC2CCCCC2)nc1,0.3,-3.2,-0.6,-0.3
COc1ccc(C2CC(=O)C=C(Nc3ccc(Br)cc3)C2)cc1OC (stereo not drawn),10.8,-5.8,0.5,0.1
CCOc1cc([N+](=O)[O-])cc(/C=N/NC(=O)COc2c(C)ccc(C)c2C)c1O,-2.9,0.0,1.8,0.1
CN1CCN(c2ccccc2NC(=O)c2ccc([N+](=O)[O-])cc2Cl)CC1,21.5,-8.2,-2.1,0.7
Oc1c(C(c2cccnc2)N2CCCC2)ccc2cccnc12 (stereo not drawn),65.4*,9.2,0.0,-0.2
COc1cccc(-c2cc(C(=O)N3CCN(Cc4ccccc4)CC3)on2)c1,-11.0,-7.6,-1.1,0.1
Cc1ccc2oc(Cc3ccccc3)nc2c1,19.6,47.0*,-2.1,0.3
C=CCNc1nc2c(c(=O)[nH]c(=O)n2C)n1CC(O)COC(C)C (stereo not drawn),0.0,-6.0,-0.6,-0.2
COc1cccc(-n2c(=S)[nH]c3ncccc3c2=O)c1,0.4,1.2,1.9,0.0
CCOC(=O)c1cccc(C(=O)Nc2nc3ccc(C)cc3s2)n1,5.9,-12.1,1.4,0.0
C=CCOc1ccc(C=C2C(=O)N(C)C(=S)N(C)C2=O)cc1I,13.2,15.0,-0.9,0.4
COC(=O)c1cc(C(=O)N2CCN(c3cccc(Cl)c3)CC2)cc([N+](=O)[O-])c1,3.8,63.1*,0.7,0.0
Cc1ccccc1C(=O)N/C(=C/c1ccc(-c2cccnc2Cl)o1)C(=O)NC1CC1,8.3,-0.8,-0.3,0.2
N#Cc1cc2cc3c(cc2nc1SCC(=O)NCC1CCCO1)OCCO3 (stereo not drawn),4.7,55.1*,0.7,0.1
COc1ccc(/C=C2\N=C(c3c(-c4ccccc4)noc3C)OC2=O)cc1,-0.5,-9.6,-0.7,-0.1
CCn1ccnc1CN1CCCC(CNC(=O)c2cccc3ccccc23)C1 (stereo not drawn),4.4,-4.2,3.7,-0.1
COc1ccc(-n2nc3c(c2NC(=O)c2cc([N+](=O)[O-])ccc2Cl)CS(=O)(=O)C3)cc1,9.3,72.6*,-0.9,0.0
SMILES,MITF inh,TEAD-YAP block,GPR151 activ,FBW7 activator
COc1cccc(C(=O)N(c2nc(C(F)(F)F)c(-c3ccc(Cl)cc3)s2)c2ccc(C)cc2C)c1,14.9,4.3,-0.5,-0.1
c1ccc2[nH]c(CNc3nc(Nc4cnccn4)nc4c3ncn4-c3ccsc3)nc2c1,-11.3,70.6*,2.5,0.2
CCCc1cc(N2CCC(C(N)=O)CC2)n2cnnc2n1,-6.4,-2.0,1.0,0.0
O=C(N/N=C/c1cccs1)c1cc2ccccc2cc1O,8.6,-4.1,0.0,0.1
COc1cccc(/C=C2\Oc3cc(O)cc(C)c3C2=O)c1,14.3,97.6*,-9.7,0.0
Oc1c(CN2CCC(Cc3ccccc3)CC2)cc(Cl)c2cccnc12,60.0*,59.5*,0.3,-0.3
COc1cc2oc(=O)c(CC(=O)NCc3ccccc3)c(C)c2cc1OC,20.3,48.9*,-1.2,0.3
CCOc1ccc(-n2c(=O)c3sccc3n(CC(=O)N(CC)CC)c2=O)cc1,0.7,1.8,-0.5,-0.1
COc1cccc(/C=N/Nc2ccc(C(=O)O)cc2)c1O,-14.7,83.7*,-6.5,0.4
CCOc1ccccc1OCC(=O)N/N=C/c1cc(C)ccc1O,-14.1,61.0*,-0.1,-1.6
CCOP(=O)(OCC)c1nc(-c2ccc(OC)cc2)oc1NCc1ccc(OC)cc1,-4.4,-12.3,0.0,-0.1
COc1cccc(NC(=O)NCCCNc2nc3cc4c(cc3cc2C#N)OCO4)c1,-1.8,-4.4,-0.5,0.2
CCOc1ccc(C(=O)Nc2nc3ccccc3s2)cc1,-2.6,56.5*,-6.5,-0.1
O=C(CSc1nnc2ccc(-c3ccccc3)nn12)NCc1ccccc1,8.9,41.2*,0.0,0.1
COC(=O)c1[nH]c2c(c1C)C(=O)CC(c1ccc(F)cc1)C2 (stereo not drawn),-1.5,40.1*,0.7,-0.1
CC(=O)c1cccc(-c2nc(NCCc3ccc(O)cc3)c3ncn(-c4ccsc4)c3n2)c1,6.9,81.7*,2.3,0.2
CCOC(=O)N1CCN(C(=O)c2ccc3c(c2)NC(=O)C(CSCc2ccc(F)cc2Cl)N3)CC1 (stereo not drawn),7.3,2.2,-1.5,-0.2
COc1ccc(Cl)cc1NC(=O)c1cc(S(=O)(=O)N2CCCCC2)ccc1F,-3.0,6.9,1.5,-0.1
CC(=O)Nc1cccc(NC(=O)c2cc3ccccc3oc2=O)c1,-9.4,45.5*,-1.9,0.0
COCc1oc2ccc(NS(=O)(=O)c3ccc(C)cc3)cc2c1C(=O)OC,-7.0,55.0*,-1.2,-0.1
CCOC(=O)CCCN1C(=O)S/C(=C/c2ccc(OC)cc2)C1=S,8.7,47.2*,-1.0,0.7
Cn1ncc2c1/C(=C/c1ccc(Cl)cc1)CC2,8.4,54.8*,-9.7,0.1
C/C(=N\N=C1/NC(=O)CC(C(=O)Nc2ccc(C(=O)O)cc2)S1)c1ccc(Cl)cc1 (stereo not drawn),3.6,-10.2,-0.7,0.7
Cc1cc(C)c(OCCOCCNC(C)C)c(C)c1,40.7,-2.6,1.8,-0.1
CC(Cc1ccco1)NC(=O)c1cc2ccccc2oc1=O (stereo not drawn),-6.4,-21.2,0.2,3.0*
SMILES,MITF inh,TEAD-YAP block,GPR151 activ,FBW7 activator
COc1ccc(/C=C/C(O)=C(\C#N)c2nc3ccccc3[nH]2)cc1OC,6.2,-5.0,2.3,0.1
O=C(NC(=S)NCc1cccnc1)c1ccccc1Br,-2.8,17.1,-0.4,0.0
Cc1cc(C)cc(NC(=O)c2ccccc2-c2nc3ccccc3[nH]2)c1,-5.1,-32.9,1.3,-0.1
Cc1cc(C=C2C(=O)OC3(CCCC3)OC2=O)c(C)n1-c1ccc([N+](=O)[O-])cc1,-6.0,0.0,-0.2,1.5
Cc1ccc(C)c(Cn2cccc2C2=NCCO2)c1,-8.7,3.0,-0.5,0.5
O=C(Nc1cc(Cl)cc(Cl)c1)c1ccc([N+](=O)[O-])s1,10.7,18.2,-1.7,0.1
COc1cccc(Nc2cc(N3CCCCC3C)c3noc4c3c2C(=O)c2ccccc2-4)c1 (stereo not drawn),69.0*,5.8,-1.4,-0.5

# Bioassay records from PubChem.
